# HepG2 viability: qHTS for Inhibitors of TGF-b: Cytotox Counterscreen; 410,000 tested, 0.76% active; HepG2 CAGA-GFP viability, ATP luminescence, 18 h; AID 588856, 2011; Potency, µM (highest dose often 46.1 µM), most hits filed as cytotoxic
#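 HepG2 CAGA-GFP cells (1000/well, DMEM with 1% FBS) received compound, then TGF-beta at 500 pg/mL final, and were incubated 18 hours at 37 degrees C. Viability was read by CellTiter-Glo luminescence. Media-only wells were set as complete cell-killing and DMSO as no toxicity.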
# TGFb inhibitor: qHTS for Inhibitors of TGF-b | HepG2 CAGA-GFP TGF-b/SMAD3 reporter, GFP fluorescence, 18 h; TGF-beta stimulated, 500 pg/mL final | Potency, µM (series often up to 46.1 µM), usual class: inhibitors | 410,000 tested, 1.2% active | AID 588855, 2011; note: nearly all actives have a fitted effect of over 65% in size
#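 Smad-responsive CAGA-GFP expression was quantified in HEPG2 cells exposed to compounds and 500 pg/mL final TGF-beta for 18 h at 37 degrees C; unstimulated wells defined full inhibition.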
# ATXN2 expr inh: Primary qHTS for Inhibitors of ATXN expression; Potency, µM (highest dose often 57 µM), most hits filed as inhibitors; 360,000 tested, 0.72% active; HEK-293 ATXN2-luciferase reporter, luminescence, 24 h; note: nearly all actives have a fitted effect of over 55% in size
#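 ATXN2-luciferase reporter cells (luciferase flanked by upstream and downstream ATXN2 gene portions) were treated 24 h at 37 °C with compounds at up to 57 uM. SteadyGlo luminescence gave expression; GF-AFC fluorescence gave viability.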
# ATXN viability: Viability Counterscreen for Primary qHTS for Inhibitors of ATXN expression; 400,000 tested, 0.49% active; AID 651635, 2014; Potency, µM (top dose mostly 56.7 µM), usual class: cytotoxic; S2 cells (HEK-293 line with an ATXN2-luciferase reporter) viability, CellTiter-Fluor protease fluorescence, 24 h; note: nearly all actives have a fitted effect of over 40% in size
# Numbers stand for hits; - = inactive; ? = inconclusive; . = no result shown; ! = not active in a repeat; [ ] = another dose, or the depositor's remark. Hits are enriched below; roughly 2.3% of the tested compounds scored in any of these assays. Calls come from the whole dose curve; as a rule, active = well fitted curve in the direction sought with a large enough effect; inconclusive = small, poorly fitted or top-dose-only effect, or another doubt; inactive = no such curve, though single readings can be large; an effect the other way counts as inactive or inconclusive.
SMILES,HepG2 viability,TGFb inhibitor,ATXN2 expr inh,ATXN viability
Cc1cc(C)cc(NC(=O)/C=C/c2ccc([N+](=O)[O-])s2)c1,-,-,?,-
Cc1cc(C)c2oc(-c3cccc(NC(=O)COc4ccc(Cl)cc4C)c3C)nc2c1,-,-,.,.
O=C(COc1ccc(/C=N/NC(=O)c2cc3ccccc3o2)cc1Cl)Nc1ccccc1,-,2µM,10µM,8.9µM
O=C(NCCCCc1ccccc1)NC[C@@H]1CC[C@@H](Cc2ccc(-c3ccccc3)cc2)O1,-,?,-,-
CCc1cc(SC#N)cc(C)c1N,-,?,.,-
CN(C)c1ccc(C=c2c3cc(O)ccc3n3c2cc(-c2ccccc2)[n+]3C)cc1,-,11µM,-,-
COc1cc2c(cc1OC)CN(CCc1ccc(NC(=O)c3cccc4c(=O)c5cccc(OC)c5[nH]c34)cc1)CC2,.,.,-,.
c1ccc(OCCNc2nc(NCC3CC3)nc3cc(-c4ccccc4)sc23)cc1,-,?,?,16µM
CN(C)c1ccc(/C=C/c2c(F)cnc3ccccc23)cc1,-,?,.,.
CCCc1cc2c(cc1NC(=O)c1ccccc1F)OCO2,-,-,-,-
O=C(O)c1ccc(N=N/C(=N\Nc2ccc(C(=O)O)cc2)c2ccccc2)cc1,-,-,-,13µM
Cc1cnc(C)c(Nc2nc(C(N)Cc3ccc(F)cc3)cs2)n1 (centres undefined),-,?,?,?
NS(=O)(=O)c1ccc(CNS(=O)(=O)c2cccc3nonc23)cc1,6.31µM,-,-,-
Cc1cc(-c2ccnc(-n3ncc(C(=O)N4CCCCC4c4cccnc4)c3C3CC3)n2)c(C)s1 (centres undefined),.,.,.,-
Cc1cccc(NC(=O)Nc2cccc(C#N)c2)n1,-,?,-,-
NC(=O)CC(NC(=O)Cc1cccc2ccccc12)c1ccc(NC2CCCC2)c([N+](=O)[O-])c1 (centres undefined),-,-,-,-
COCC1CCCN(Cc2cn(Cc3ccccc3)nc2-c2cc3ccccc3o2)C1 (centres undefined),-,13µM,-,?
O=C(C[n+]1cccc(Br)c1)c1ccc(F)cc1,-,-,.,.
Cc1ccc(CNC(=O)CSc2nc3ccsc3c(=O)n2NC(=O)c2ccccc2)cc1,-,-,-,-
Cc1nc2c(Br)cc(Br)cc2c(=O)n1-c1ccccc1NC1OCC(O)C(O)C1O (centres undefined),1.58µM,-,?,-
CCSc1ncc(Cl)c(C(=O)Nc2ccc(S(=O)(=O)N(C)c3ccccc3)cc2)n1,-,-,-,-
O=C1OC(c2ccccc2)(c2cc(Br)ccc2O)c2ccccc21 (centres undefined),-,20µM,?,.
NC(Cc1ccc(C(F)(F)F)cc1)c1csc(Nc2ccc(C(=O)NCc3ccco3)cn2)n1 (centres undefined),20µM,?,13µM,22µM
Cc1nc(N)sc1-c1ccnc(Nc2ccc(N3CCOCC3)cc2)n1,.,.,11µM,.
CCOC(=O)N=Nc1c(O)n(CC(=O)OC)c2ccccc12,-,-,-[11.3 µM],-
SMILES,HepG2 viability,TGFb inhibitor,ATXN2 expr inh,ATXN viability
CCC1C(=O)NCCN1Cc1ccc2c(c1)CN(Cc1cccc(OC)c1OC)CCO2 (centres undefined),.,.,.,-
O=C(c1ccoc1)N1CCOc2ccc(CN3CCC(Oc4cccnc4)CC3)cc2C1,.,.,.,-
C/C(=N\NC(=O)COc1cccc(C)c1)c1ccc2ccccc2c1O,-,5.6µM,?,-
Fc1cccc(Cc2c(-c3ccco3)nc3ccc(Cl)cn23)c1,-,?,-,.
CCOC(=O)N1CCC(=C2c3ccc(Cl)cc3CCc3cccnc32)CC1,-,-,14µM!,?
c1ccc2nc(-c3cc4ccccc4s3)ccc2c1,-,-,.,.
S=C(NN=Cc1ccccn1)N(Cc1ccccn1)Cc1ccccn1,-,?,7.9µM,?
CCOC(=O)C1CCCCN1Cc1nc(N2CCN(C(C)=O)CC2)c2ccccc2n1 (centres undefined),.,.,.,-
CCN(CC)c1ccc(C=Nc2cccc(S(=O)(=O)N3CCOCC3)c2)c(O)c1,-,-,-,?
CC1(C)S[C@H]2[C@H](NC(=O)[C@@H](N)c3ccc(O)cc3)C(=O)N2[C@@H]1C(=O)O,.,.,-,.
CC(C)C(=O)N1CCN(c2ccc(NC(=O)c3ccc4c(c3)OCCO4)cc2Cl)CC1,-,-,?,18µM
CC(C)(C)c1ccc(S(=O)(=O)N2CCC(O)(c3ccc(Cl)cc3)CC2)cc1,-,13µM,.,?
CN(Cc1ccc(OC(F)F)cc1)C(=O)c1cccc(S(=O)(=O)N2CCN(Cc3ccccc3)CC2)c1,-,10µM,?,-
O=C1C(=C(I)I)c2ccccc2-c2ccccc21,11.2µM,6.31µM,?,.
CCOC(=O)C1=CN(C(=O)OC(C)(C)C)C(CN2C(=O)COCC2=O)C1 (centres undefined),-,-,.,.
CCOC(=O)c1nnn(-c2ccc([N+](=O)[O-])cc2[N+](=O)[O-])c1C,16µM,10µM,-,-
CCOc1ccc(Nc2ccnc3cc(Cl)ccc23)cc1,-,-,-,-
Oc1c(Cl)cc(Cl)c2c1NCCC2,-,14.1µM,?,?
C/C(=N/NC(=O)c1cccs1)c1c(C)[nH]n(-c2nc3ccccc3s2)c1=O,1µM,-,?,-
OCCN1CCN(C2CCC(c3ccc(F)cc3)c3ccc(F)cc32)CC1 (centres undefined),-,20µM,25.1µM,?
CC(=O)C[n+]1cccc2cc(Cl)ccc21,-,-,.,.
C=C1CC2(OC1=O)c1ccccc1CCc1ccccc12,14µM,8.9µM,6µM,.
O=C(O)c1cccc(-c2nc3ccccc3[nH]2)c1,-,-,14µM,-
Cc1nn2c(N3CCN(C)CC3)c3c(nc2c1-c1ccccc1)CCCC3,-,-,?,20µM
N#Cc1cc(C(=O)c2cc(Cl)ccc2O)cn(-c2ccccc2)c1=O,-,-,-,-
Cc1oc(-c2ccccc2F)nc1Cn1c(SCc2cccc(Cl)c2)nc2ccncc21,-,18µM,.,.
N#Cc1cccnc1N1CCN(C(=O)c2cccc3c2C(=O)c2ccc(Cl)cc2S3(=O)=O)CC1,-,-,?,20µM
O=C(N/N=C/c1ccc([N+](=O)[O-])s1)c1ccccc1,13µM,11µM,?,-
COc1ccc(/C=N/Nc2nnc(C)n2N)cc1OC(C)=O,12.6µM,10µM,-,-
